Reference: the supplement of paper PMC6555819

Columns and labels:
Test in all cases: PBM binding z-score (relative to random genomic background probes); higher = stronger binding; sequences stand for … in GC…GCGATTGACAGCGTAGAATGAAGG
[1] = tested on: FXR:RXRa (NR concentration 270 nM, RXRa partner concentration 90 nM)
How it was run: (§1)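 On custom Agilent 4×180K arrays, double-stranded probes with 34-nt variable regions carried direct-repeat seeds, single-nucleotide variants, half-site ablations or random human genomic background. Ligand-free nuclear receptor dimers were applied for 1 h, and binding was read with antibodies against each partner (one per run). Binding z-scores come from regression-normalized fluorescence, with the random background probes as reference.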

[2] = tested on: LXRa:RXRa (NR concentration 270 nM, RXRa partner concentration 90 nM)
How it was run: as §1

[3] = tested on: LXRa homodimer (NR concentration 270 nM)
How it was run: as §1

[4] = tested on: LXRb:RXRa (NR concentration 270 nM, RXRa partner concentration 90 nM)
How it was run: as §1

[5] = tested on: LXRb homodimer (NR concentration 270 nM)
How it was run: as §1

[6] = tested on: PPARa:RXRa (NR concentration 270 nM, RXRa partner concentration 90 nM)
How it was run: as §1

[7] = tested on: PPARg:RXRa (NR concentration 180 nM, RXRa partner concentration 90 nM)
How it was run: as §1

[8] = tested on: PPARg:RXRa 270nM:90nM, anti-RXR (NR concentration 270 nM, RXRa partner concentration 90 nM)
How it was run: as §1

[9] = tested on: PPARg:RXRa 30nM:10nM, anti-RXR (NR concentration 30 nM, RXRa partner concentration 10 nM)
How it was run: as §1

[10] = tested on: PPARg:RXRa 90nM:30nM, anti-RXR (NR concentration 90 nM, RXRa partner concentration 30 nM)
How it was run: as §1

[11] = tested on: PPARg:RXRa DBDmut IVT, anti-RXR (DBD mutation: RXRa K156A/R161A, NR concentration 270 nM, RXRa partner concentration 90 nM)
How it was run: as §1

[12] = tested on: PPARg:RXRa IVT, anti-PPARg (NR concentration 270 nM, RXRa partner concentration 90 nM)
How it was run: as §1

[13] = tested on: PPARg DBDmut:RXRa IVT, anti-PPARg (DBD mutation: PPARg1 K132A/R137A, NR concentration 270 nM, RXRa partner concentration 90 nM)
How it was run: as §1

[14] = tested on: PPARg DBDmut IVT, anti-PPARg (DBD mutation: PPARg1 K132A/R137A, NR concentration 270 nM)
How it was run: as §1

[15] = tested on: PPARg homodimer (NR concentration 180 nM)
How it was run: as §1

[16] = tested on: PXR:RXRa (NR concentration 270 nM, RXRa partner concentration 90 nM)
How it was run: as §1

[17] = tested on: PXR homodimer (NR concentration 270 nM)
How it was run: as §1

[18] = tested on: RARa:RXR (NR concentration 270 nM, RXRa partner concentration 90 nM)
How it was run: as §1

[19] = tested on: RARa homodimer (NR concentration 270 nM)
How it was run: as §1

[20] = tested on: RARb:RXRa (NR concentration 270 nM, RXRa partner concentration 90 nM)
How it was run: as §1

Sequence | PBM binding z-score [1] | PBM binding z-score [2] | PBM binding z-score [3] | PBM binding z-score [4] | PBM binding z-score [5] | PBM binding z-score [6] | PBM binding z-score [7] | PBM binding z-score [8] | PBM binding z-score [9] | PBM binding z-score [10] | PBM binding z-score [11] | PBM binding z-score [12] | PBM binding z-score [13] | PBM binding z-score [14] | PBM binding z-score [15] | PBM binding z-score [16] | PBM binding z-score [17] | PBM binding z-score [18] | PBM binding z-score [19] | PBM binding z-score [20]
AGAACGAGGGCACGCTGAGTTGATAGCCGAGTAG | 0.799 | 0.509 | -0.574 | 0.154 | -0.961 | 2.17 | 2.04 | 1.7 | -0.0721 | 0.936 | 4.46 | 4.04 | 0.489 | 0.266 | 0.0307 | 1.21 | -0.287 | 0.916 | -0.217 | 2.42
GCTAGCAGGGCATTTGGGTCACTCAATGACGGGC | 0.398 | 0.383 | -0.133 | 0.541 | -0.663 | 1.77 | 1.28 | 1.08 | -0.197 | 0.478 | 2.42 | 3.14 | 0.0662 | -0.844 | 0.341 | 1.06 | 0.171 | 1 | -0.58 | 1.76
ACTAGTTGGGCAGCTGAGGTCACACACAATTCGG | 2.42 | 2.48 | 1.5 | 2.74 | 0.155 | 3.31 | 1.34 | 1.8 | 0.192 | 1.26 | 1.04 | 1.73 | 0.77 | 0.164 | 2.17 | 4.46 | 1.48 | 4.23 | 0.707 | 3.05
CCTCGGAGGACCACAGGAGGTCAGAGCTGCCAGA | 0.729 | 1.79 | 0.525 | 1.3 | -0.715 | 1.97 | 0.00464 | 0.0668 | -0.599 | -0.575 | -0.849 | -0.16 | -0.752 | -1.46 | 1.3 | 2.22 | 0.21 | 2.45 | 0.245 | 2.18
TAGCGTAGGTCATGGGCCAGTATACCACGCGAAC | 4.78 | 3.98 | 0.0742 | 2.68 | -0.458 | 4.58 | 3.92 | 4.08 | 1.41 | 2.88 | 0.846 | 2.41 | -0.196 | 0.0667 | 0.862 | 2.19 | -0.726 | 3.4 | -0.444 | 3.9
CAAACTAGGTCAAGGTCAAAGTGGGTTTGTGCCA | 6.71 | 5.42 | 3.68 | 4.73 | 1.29 | 6.04 | 9.42 | 7.89 | 6.5 | 8.27 | 8.63 | 8.56 | 2.16 | 1.39 | 3.95 | 5.56 | 2.52 | 5.18 | 1.68 | 5.14
ATCTCTAGGTAAAAGTACAGTGAATCCCGAGGAT | 0.212 | 0.0141 | 0.0637 | -0.267 | 0.728 | 0.877 | 1.98 | 3.02 | 1.49 | 3.07 | 1.64 | 1.67 | 1.14 | 1.43 | 0.118 | -0.149 | 0.313 | -0.057 | 1.08 | 0.298
GCGACTGGGCCATCAGCAGGTTACCATAACTTAA | -0.78 | -0.767 | -0.789 | -0.559 | -1.23 | 0.242 | 0.386 | -0.176 | -0.886 | -0.265 | 2.78 | 2.04 | -0.993 | -1.45 | -0.551 | -0.569 | -0.71 | -0.295 | -0.835 | 0.195
TCTATTAGTTGAAGGGAAACCGACGAGTCCGTTT | 0.681 | 0.912 | 0.189 | 0.65 | 0.644 | 0.587 | -0.183 | 2.13 | 4.34 | 3.16 | 2.49 | -0.0119 | 0.417 | 1.24 | 1.32 | 0.508 | 0.678 | 0.362 | 1.42 | 0.377
CGAACTAGGTTAGAACAGGACAGTGAAGGATGAT | 0.283 | 0.174 | -0.0175 | -0.235 | 0.0334 | 1.22 | 1.6 | 1.27 | 0.448 | 0.886 | 5.02 | 4.21 | 0.977 | 0.101 | 0.487 | -0.0109 | -0.256 | 0.212 | -0.0731 | 0.527
GCTATTAGTTGAAAGGGCTACCGAATGATTCTCG | -0.348 | -0.291 | -0.117 | -0.32 | -0.468 | 0.0178 | 0.531 | 1.52 | 0.317 | 1.21 | 0.511 | -0.182 | -0.304 | 0.104 | 0.707 | -0.465 | -0.174 | -0.0219 | 0.6 | 0.408
TGATTGAGGTTATAAGATCAGGGAACGTTGCAAA | 1.58 | 1.48 | -0.174 | 1.21 | -0.195 | 2.46 | 0.965 | 1.78 | 0.689 | 1.56 | 0.431 | 1.59 | 0.391 | 0.349 | 0.564 | 0.896 | -0.0809 | 1.5 | 0.232 | 1.19
ATATGTAGGTTACATCCGGTTCATTCAGGCTATG | 1 | 4.13 | 1.07 | 2.07 | 0.614 | 3.53 | 5.17 | 4.39 | 2.2 | 3.81 | 7.75 | 7.32 | 3.76 | 2.01 | 1.08 | 3.66 | 5.68 | 1.55 | 0.415 | 1.22
TCTTGTAGATCAACAGCAGGTTAAGAAAGATCGA | 0.263 | 0.476 | -0.0928 | 0.569 | -0.319 | 0.609 | -0.21 | 1.17 | 2.61 | 1.7 | 1.66 | 0.684 | -0.0164 | 0.918 | -0.793 | 0.178 | -0.2 | 0.544 | 0.0361 | 0.0725
